According to PubChem BioAssay (NCATS):
Results filed as inconclusive are left out. Entries that show only a call come without a potency. The source made the active and inactive calls. Calls follow the shape of the dose curve; as a rule, active = well fitted inhibition curve with a large enough effect; inconclusive = small, poorly fitted or top-dose-only effect; inactive = flat fitted curve, though single readings scatter.

Experiments:
Assay in all cases: qHTS profiling for inhibitors of Plasmodium falciparum proliferation (AID 504749); also: nearly all actives have a fitted effect of over 60% in size
Details in all cases: P. falciparum in erythrocytes, SYBR Green DNA, 72 h; series mostly up to 28.7 µM
DIV14 = tested on: DIV14
Procedure, shortened: (§1)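 SYBR Green fluorescence (ex 485 nm, em 535 nm) reports parasite DNA after 72 h compound exposure of infected red cells at 0.3% parasitemia, 2.5% hematocrit; signal normalized to 0.29 uM artemisinin and vehicle wells.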

DIV17 = tested on: DIV17
Procedure, shortened: as §1

DIV30 = tested on: DIV30
Procedure, shortened: as §1

Dd2 = tested on: Dd2
Procedure, shortened: as §1

ECU = tested on: ECU
Procedure, shortened: as §1

FAB9 = tested on: FAB9
Procedure, shortened: as §1

GB4 = tested on: GB4
Procedure, shortened: as §1

HB3 = tested on: HB3
Procedure, shortened: as §1

ICS = tested on: ICS
Procedure, shortened: as §1

JCK = tested on: JCK
Procedure, shortened: as §1

N140 = tested on: N140
Procedure, shortened: as §1

P93_24 = tested on: P93_24
Procedure, shortened: as §1

P94_40 = tested on: P94_40
Procedure, shortened: as §1

PAD = tested on: PAD
Procedure, shortened: as §1

PC15 = tested on: PC15
Procedure, shortened: as §1

PC26 = tested on: PC26
Procedure, shortened: as §1

PC49 = tested on: PC49
Procedure, shortened: as §1

SC27B = tested on: SC27B
Procedure, shortened: as §1

TAB109 = tested on: TAB109
Procedure, shortened: as §1

TAB113 = tested on: TAB113
Procedure, shortened: as §1
Potency is read from the fitted curve at half-maximal effect.

## CCN(CC)CCCN(c1ccccc1)C1Cc2ccccc2C1
DIV14
  Potency: 2.13 µM (active)
DIV17
  Potency: 4.26 µM (active)
DIV30
  Potency: 8.49 µM (active)
Dd2
  Potency: 3.98 µM (active)
ECU
  Potency: 3.98 µM (active)
FAB9
  Potency: 5.62 µM (active)
GB4
  Potency: 6.01 µM (active)
HB3
  Potency: 11.2 µM (active)
ICS
  Potency: 3.55 µM (active)
JCK
  Potency: 11.2 µM (active)
N140
  Potency: 5.01 µM (active)
P93_24
  Potency: 4.47 µM (active)
P94_40
  Potency: 5.01 µM (active)
PAD
  Potency: 4.47 µM (active)
PC15
  Potency: 4.47 µM (active)
PC26
  Potency: 7.57 µM (active)
PC49
  Potency: 3.98 µM (active)
SC27B
  Potency: 7.94 µM (active)
TAB109
  Potency: 3.55 µM (active)
TAB113
  Potency: 3.98 µM (active)

## O=C(O)CCCCCCCC(=O)O
DIV14
  Potency: inactive
DIV17
  Potency: inactive
DIV30
  Potency: inactive
Dd2
  Potency: inactive
ECU
  Potency: inactive
FAB9
  Potency: inactive
GB4
  Potency: inactive
HB3
  Potency: inactive
ICS
  Potency: inactive
JCK
  Potency: inactive
N140
  Potency: inactive
P93_24
  Potency: inactive
P94_40
  Potency: inactive
PAD
  Potency: inactive
PC15
  Potency: inactive
PC26
  Potency: inactive
PC49
  Potency: inactive
SC27B
  Potency: inactive
TAB109
  Potency: inactive
TAB113
  Potency: inactive

## CC(=O)[C@@]1(O)CC[C@H]2[C@@H]3CCC4=CC(=O)CC[C@]4(C)[C@H]3CC[C@@]21C
DIV14
  Potency: inactive
DIV17
  Potency: inactive
DIV30
  Potency: inactive
Dd2
  Potency: inactive
ECU
  Potency: inactive
FAB9
  Potency: inactive
GB4
  Potency: inactive
HB3
  Potency: inactive
ICS
  Potency: inactive
JCK
  Potency: inactive
N140
  Potency: inactive
P93_24
  Potency: inactive
P94_40
  Potency: inactive
PAD
  Potency: inactive
PC15
  Potency: inactive
PC26
  Potency: inactive
PC49
  Potency: inactive
SC27B
  Potency: inactive
TAB109
  Potency: inactive
TAB113
  Potency: inactive

## CN(C)C(=O)Oc1cccc([N+](C)(C)C)c1
DIV14
  Potency: inactive
DIV17
  Potency: inactive
DIV30
  Potency: inactive
Dd2
  Potency: inactive
ECU
  Potency: inactive
FAB9
  Potency: inactive
GB4
  Potency: inactive
HB3
  Potency: inactive
ICS
  Potency: inactive
JCK
  Potency: inactive
N140
  Potency: inactive
P93_24
  Potency: inactive
P94_40
  Potency: inactive
PAD
  Potency: inactive
PC15
  Potency: inactive
PC26
  Potency: inactive
PC49
  Potency: inactive
SC27B
  Potency: inactive
TAB109
  Potency: inactive
TAB113
  Potency: inactive

## Nc1nc(N)c2nc(-c3ccccc3)c(N)nc2n1
DIV14
  Potency: inactive
DIV17
  Potency: inactive
DIV30
  Potency: inactive
Dd2
  Potency: inactive
ECU
  Potency: 2.82 µM (active)
FAB9
  Potency: 3.16 µM (active)
GB4
  Potency: 1.35 µM (active)
HB3
  Potency: inactive
ICS
  Potency: inactive
JCK
  Potency: inactive
N140
  Potency: inactive
P93_24
  Potency: inactive
P94_40
  Potency: inactive
PAD
  Potency: inactive
PC15
  Potency: inactive
PC26
  Potency: inactive
PC49
  Potency: inactive
SC27B
  Potency: inactive
TAB109
  Potency: inactive
TAB113
  Potency: inactive

## CC(C(=O)O)c1ccc(CC2CCCC2=O)cc1 (stereo not given)
DIV14
  Potency: inactive
DIV17
  Potency: inactive
DIV30
  Potency: inactive
Dd2
  Potency: inactive
ECU
  Potency: inactive
FAB9
  Potency: inactive
GB4
  Potency: inactive
HB3
  Potency: inactive
ICS
  Potency: inactive
JCK
  Potency: inactive
N140
  Potency: inactive
P93_24
  Potency: inactive
P94_40
  Potency: inactive
PAD
  Potency: inactive
PC15
  Potency: inactive
PC26
  Potency: inactive
PC49
  Potency: inactive
SC27B
  Potency: inactive
TAB109
  Potency: inactive
TAB113
  Potency: inactive

## CN1CCN(CC(=O)N2c3ccccc3C(=O)Nc3cccnc32)CC1
DIV14
  Potency: inactive
DIV17
  Potency: inactive
DIV30
  Potency: inactive
Dd2
  Potency: inactive
ECU
  Potency: inactive
FAB9
  Potency: inactive
GB4
  Potency: inactive
HB3
  Potency: inactive
ICS
  Potency: inactive
JCK
  Potency: inactive
N140
  Potency: inactive
P93_24
  Potency: inactive
P94_40
  Potency: inactive
PAD
  Potency: inactive
PC15
  Potency: inactive
PC26
  Potency: inactive
PC49
  Potency: inactive
SC27B
  Potency: inactive
TAB109
  Potency: inactive
TAB113
  Potency: inactive

## COc1ccc([C@@H]2Sc3ccccc3N(CCN(C)C)C(=O)[C@@H]2OC(C)=O)cc1
DIV14
  Potency: inactive
DIV17
  Potency: inactive
DIV30
  Potency: inactive
Dd2
  Potency: inactive
ECU
  Potency: inactive
FAB9
  Potency: inactive
GB4
  Potency: inactive
HB3
  Potency: inactive
ICS
  Potency: inactive
JCK
  Potency: 10 µM (active)
N140
  Potency: inactive
P93_24
  Potency: inactive
P94_40
  Potency: inactive
PAD
  Potency: inactive
PC15
  Potency: inactive
PC26
  Potency: inactive
PC49
  Potency: inactive
SC27B
  Potency: inactive
TAB109
  Potency: inactive
TAB113
  Potency: inactive

## CN(C)C(=O)Oc1ccc[n+](C)c1
DIV14
  Potency: inactive
DIV17
  Potency: inactive
DIV30
  Potency: inactive
Dd2
  Potency: inactive
ECU
  Potency: inactive
FAB9
  Potency: inactive
GB4
  Potency: inactive
HB3
  Potency: inactive
ICS
  Potency: inactive
JCK
  Potency: inactive
N140
  Potency: inactive
P93_24
  Potency: inactive
P94_40
  Potency: inactive
PAD
  Potency: inactive
PC15
  Potency: inactive
PC26
  Potency: inactive
PC49
  Potency: inactive
SC27B
  Potency: inactive
TAB109
  Potency: inactive
TAB113
  Potency: inactive

## CCN1CCC[C@H]1CNC(=O)c1c(O)c(Cl)cc(Cl)c1OC
DIV14
  Potency: inactive
DIV17
  Potency: inactive
DIV30
  Potency: inactive
Dd2
  Potency: inactive
ECU
  Potency: inactive
FAB9
  Potency: inactive
GB4
  Potency: inactive
HB3
  Potency: inactive
ICS
  Potency: inactive
JCK
  Potency: inactive
N140
  Potency: inactive
P93_24
  Potency: inactive
P94_40
  Potency: inactive
PAD
  Potency: inactive
PC15
  Potency: inactive
PC26
  Potency: inactive
PC49
  Potency: inactive
SC27B
  Potency: inactive
TAB109
  Potency: inactive
TAB113
  Potency: inactive

## C[N+](C)(C)CCOC(=O)CCC(=O)OCC[N+](C)(C)C
DIV14
  Potency: inactive
DIV17
  Potency: inactive
DIV30
  Potency: inactive
Dd2
  Potency: inactive
ECU
  Potency: inactive
FAB9
  Potency: inactive
GB4
  Potency: inactive
HB3
  Potency: inactive
ICS
  Potency: inactive
JCK
  Potency: inactive
N140
  Potency: inactive
P93_24
  Potency: inactive
P94_40
  Potency: inactive
PAD
  Potency: inactive
PC15
  Potency: inactive
PC26
  Potency: inactive
PC49
  Potency: inactive
SC27B
  Potency: inactive
TAB109
  Potency: inactive
TAB113
  Potency: inactive

## C[N+](C)(C)CCCCCCCCCC[N+](C)(C)C
DIV14
  Potency: 1.07 µM (active)
DIV17
  Potency: 1.69 µM (active)
DIV30
  Potency: 4.26 µM (active)
Dd2
  Potency: 3.16 µM (active)
ECU
  Potency: 10 µM (active)
FAB9
  Potency: 5.01 µM (active)
GB4
  Potency: 3.01 µM (active)
HB3
  Potency: 1.58 µM (active)
ICS
  Potency: 2.24 µM (active)
JCK
  Potency: 11.2 µM (active)
N140
  Potency: 2.82 µM (active)
P93_24
  Potency: 2.51 µM (active)
P94_40
  Potency: 2.51 µM (active)
PAD
  Potency: 2.24 µM (active)
PC15
  Potency: 8.91 µM (active)
PC26
  Potency: 6.01 µM (active)
PC49
  Potency: 3.98 µM (active)
SC27B
  Potency: 3.98 µM (active)
TAB109
  Potency: 3.55 µM (active)
TAB113
  Potency: 2.82 µM (active)

## NC(=O)c1ncn([C@@H]2O[C@H](CO)[C@@H](O)[C@H]2O)c1O
DIV14
  Potency: inactive
DIV17
  Potency: inactive
DIV30
  Potency: inactive
Dd2
  Potency: inactive
ECU
  Potency: inactive
FAB9
  Potency: inactive
GB4
  Potency: inactive
HB3
  Potency: inactive
ICS
  Potency: inactive
JCK
  Potency: inactive
N140
  Potency: inactive
P93_24
  Potency: inactive
P94_40
  Potency: inactive
PAD
  Potency: inactive
PC15
  Potency: inactive
PC26
  Potency: inactive
PC49
  Potency: inactive
SC27B
  Potency: inactive
TAB109
  Potency: inactive
TAB113
  Potency: inactive
